Source: PubChem BioAssay
Active and inactive are the calls of the source. Unless noted, how the calls were made is not given here.

Experiments:
[1] = compound effects on lung adenocarcinoma cell viability – A549, calcein-AM fluorescence, 48 h, basal, profiling panel (AID 1162); details: higher = more signal; further: test concentration not given here
[2] = compound effects on differentiated 3T3-L1 adipocyte viability – cell-based, 3T3-L1 adipocytes, calcein-AM fluorescence, 48 h, basal, profiling panel (AID 1163); details: 3T3-L1 adipocytes viability, higher = more signal; further: test concentration not given here
[3] = compound effects on hepatocellular carcinoma cell viability – HepG2, calcein-AM fluorescence, 48 h, basal, profiling panel (AID 1164); details: higher = more signal; further: test concentration not given here
[4] = compound effects on multiple myeloma cell viability – MM1S, calcein-AM fluorescence, 48 h, basal, profiling panel (AID 1165); details: higher = more signal;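 further: viability of MM1S multiple myeloma cells under basal unstimulated conditions; test concentration not given here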
[5] = calcein-AM signal in unstimulated myeloma cells – cell-based, calcein-AM fluorescence, 48 h, PK04 Diversity Set, profiling panel (AID 1166); details: RPMI8226 myeloma viability, higher = more signal;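 further: cells grown under basal conditions without added stimulus; test concentration not given here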
[6] = JC-1 mitochondrial signal, unstimulated HepG2 cells – cell-based, JC-1 fluorescence, 24 h, 100 nL compound, profiling panel (AID 1167); details: HepG2 mitochondrial potential, higher = more signal; further: test concentration not given here
[7] = JC-1 mitochondrial signal, unstimulated adipocytes – cell-based, JC-1 fluorescence, 3T3-L1 adipocytes, 24 h, 100 nL compound, profiling panel (AID 1168); details: JC-1 mitochondrial fluorescence, higher = more signal, called active from +8 up or from −8 down; further: test concentration not given here
[8] = JC-1 mitochondrial signal, unstimulated myeloma cells – cell-based, JC-1 fluorescence, RPMI8226, 24 h, 100 nL compound, profiling panel (AID 1169); details: JC-1 mitochondrial potential fluorescence, higher = more signal; further: test concentration not given here
[9] = JC-1 mitochondrial signal, unstimulated MM1S myeloma – cell-based, JC-1 fluorescence, 24 h, 100 nL compound, profiling panel (AID 1170); details: MM1S mitochondrial potential, higher = more signal; further: test concentration not given here
[10] = resazurin metabolic signal in A549 cells – cell-based, resazurin fluorescence, 24 h, PK04 Diversity Set, profiling panel (AID 1171); details: A549 viability, higher = more signal, called active from +8 up or from −8 down; further: test concentration not given here
[11] = resazurin metabolic signal in HepG2 cells – cell-based, resazurin fluorescence, 24 h, PK04 Diversity Set, profiling panel (AID 1172); details: HepG2 viability, higher = more signal; further: test concentration not given here
[12] = budding yeast growth changes without added modifier – OD600, strain BY4716, 24 h, basal condition, primary screen (AID 1173); details: S. cerevisiae BY4716 growth, OD600, 24 h; higher = more signal, called active from +8 up or from −8 down
[13] = viability profiling in MM1S myeloma cells – cell-based, resazurin fluorescence, basal, 24 h, PK04 Diversity Set, profiling panel (AID 1174); details: higher = more signal, called active from +8 up or from −8 down; further: test concentration not given here
[14] = molecular target: Dihydroorotate dehydrogenase (quinone), mitochondrial (Plasmodium falciparum (isolate 3D7)) (UniProt Q08210); test: inhibition of P. falciparum DHODH – biochemical, C-terminal His tag, absorbance 600 nm, primary screen (AID 1175); details: PfDHODH enzyme, DCIP absorbance 600 nm; higher = more signal, called active from +8 up or from −8 down;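 further: recombinant parasite enzyme with a five histidine tag at its C terminus; test concentration not given here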
Chain of Dihydroorotate dehydrogenase (quinone), mitochondrial (Plasmodium falciparum (isolate 3D7)) (Q08210 whole entry, looked up): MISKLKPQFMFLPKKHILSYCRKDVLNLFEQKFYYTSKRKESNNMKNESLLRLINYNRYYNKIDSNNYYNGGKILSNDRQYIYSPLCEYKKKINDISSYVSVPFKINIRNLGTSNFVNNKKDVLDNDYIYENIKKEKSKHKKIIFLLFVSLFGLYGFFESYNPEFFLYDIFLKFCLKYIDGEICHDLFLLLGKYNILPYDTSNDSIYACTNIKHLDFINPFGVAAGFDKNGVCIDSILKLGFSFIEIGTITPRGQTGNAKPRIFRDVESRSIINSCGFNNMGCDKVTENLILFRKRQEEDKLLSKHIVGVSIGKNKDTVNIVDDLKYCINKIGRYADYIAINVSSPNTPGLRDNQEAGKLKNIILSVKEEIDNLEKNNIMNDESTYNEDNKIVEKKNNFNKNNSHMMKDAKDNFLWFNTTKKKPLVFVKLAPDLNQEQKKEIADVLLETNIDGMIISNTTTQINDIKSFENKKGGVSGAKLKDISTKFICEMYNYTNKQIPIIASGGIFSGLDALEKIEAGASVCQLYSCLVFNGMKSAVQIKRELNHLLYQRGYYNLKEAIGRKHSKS

[15] = inhibition of PAO1 biofilm formation – strain PAO1, LB-PBS medium, absorbance 600 nm, primary screen (AID 1176); further: test concentration not given here; details: P. aeruginosa PAO1 growth/biofilm, A600, 12 h; higher = more signal
[16] = growth modulation of vineyard yeast isolate – strain RM11-1a, OD600, basal, 24 h, primary screen (AID 1177);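 further: cultures grown under basal conditions with no added stressor; test concentration not given here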; details: S. cerevisiae RM11-1a growth, OD600, 24 h; higher = more signal, called active from +8 up or from −8 down
[17] = growth of efflux-deficient E. coli DRC39 – strain DRC39, OD650, 24 h, E. coli filamentation inducers, primary screen (AID 1178);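 further: growth measured as culture turbidity by optical density at 650 nm; test concentration not given here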; details: E. coli DRC39 acrAB, higher = more signal, called active from +8 up or from −8 down
[18] = growth of efflux-deficient E. coli DRC39 – strain DRC39, OD650, 48 h, E. coli filamentation inducers, primary screen (AID 1179);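 further: screen aims at cell division blockers that make cells filament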; details: E. coli DRC39 delta-acrAB growth, higher = more signal, called active from +8 up or from −8 down
[19] = viability profiling in RPMI8226 myeloma cells – cell-based, resazurin fluorescence, basal, 24 h, PK04 Diversity Set, profiling panel (AID 1180); details: higher = more signal;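 further: RPMI8826 multiple myeloma cell line at 5000 cells per well; test concentration not given here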
[20] = molecular target: E3 ubiquitin-protein ligase XIAP (Homo sapiens) (UniProt P98170); test: small molecules binding XIAP protein – biophysical, small-molecule microarray, fluorescence 635 nm, primary screen (AID 1181); details: higher = more signal;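 further: score merges 667 nm emission and signal to noise over triplicate slides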
Chain of E3 ubiquitin-protein ligase XIAP (Homo sapiens) (P98170 whole entry, looked up): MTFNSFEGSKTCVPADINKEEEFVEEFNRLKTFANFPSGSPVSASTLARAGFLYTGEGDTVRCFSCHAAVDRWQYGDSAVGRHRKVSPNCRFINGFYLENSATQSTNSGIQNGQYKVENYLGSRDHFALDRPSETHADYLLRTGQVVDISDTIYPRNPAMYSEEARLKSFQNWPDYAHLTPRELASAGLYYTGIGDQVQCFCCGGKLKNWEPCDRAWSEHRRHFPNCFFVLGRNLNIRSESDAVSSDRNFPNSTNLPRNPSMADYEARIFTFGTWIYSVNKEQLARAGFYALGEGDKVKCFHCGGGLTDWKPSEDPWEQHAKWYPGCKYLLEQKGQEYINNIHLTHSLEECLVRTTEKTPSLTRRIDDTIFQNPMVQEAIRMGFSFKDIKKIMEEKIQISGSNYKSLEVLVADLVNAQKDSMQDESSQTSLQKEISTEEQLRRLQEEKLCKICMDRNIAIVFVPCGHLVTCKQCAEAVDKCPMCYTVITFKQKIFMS

Row | Structure (SMILES) | z-score [1] | z-score [2] | z-score [3] | z-score [4] | z-score [5] | z-score [6] | z-score [7] | z-score [8] | z-score [9] | z-score [10] | z-score [11] | z-score [12] | z-score [13] | composite z-score [14] | z-score [15] | z-score [16] | z-score [17] | z-score [18] | z-score [19] | composite z-score [20]
1 | CCCC[C@@H]1C[C@H]1[C@@H](NC(=O)Cc1ccccc1)c1ccc(-c2ccccc2)cc1 | -0.902 | -0.12 | -0.323 | -0.378 | -1.48 | -0.929 | -0.118 (inactive) | 0.043 | -1.71 | 0.261 (inactive) | 1.21 | 0.953 (inactive) | 0.143 (inactive) | 0.183 (inactive) | -1.19 (inactive) | 0.636 (inactive) | -0.104 (inactive) | 0.289 (inactive) | -1.18 | -0.0351
2 | COCCCNC(=O)[C@@]1(Cc2ccccc2N=[N+]=[N-])COC(c2ccc(OCCCO)cc2)=N1 | 0.552 | -0.707 | 0.815 | -0.919 | -0.0778 | 0.796 | 0.156 (inactive) | -0.408 | -1.21 | 0.992 (inactive) | 0.677 | -1.68 (inactive) | -0.583 (inactive) | 0.962 (inactive) | -0.76 (inactive) | 0.483 (inactive) | 0.349 (inactive) | 0.746 (inactive) | 0.895 | 0.0049
3 | C=CCC(OC(C)=O)[C@@H]1[C@@H](N(Cc2cc3ccccc3o2)C(=O)c2ccc(-c3ccccc3)cc2)c2cc(OCCCO)ccc2N1C(=O)c1ccc2ccccc2c1 (stereo not given in full) | 0.48 | 1 | 0.063 | 0.532 | 0.299 | 1.81 | -1.11 (inactive) | 0.868 | 0.32 | 0.457 (inactive) | -0.98 | 1.9 (inactive) | 0.198 (inactive) | 0.396 (inactive) | 0.857 (inactive) | 0.454 (inactive) | -0.413 (inactive) | -0.787 (inactive) | -0.158 | -0.135
4 | C=C[C@@H](OC)[C@H](OC(=O)Nc1ccc(SC)cc1)c1ccc(O)c(F)c1 | -0.247 | -0.19 | -0.419 | -1.4 | -0.515 | -2.52 | 1.47 (inactive) | -0.362 | -0.317 | -0.637 (inactive) | -0.626 | -2.65 (inactive) | -0.807 (inactive) | 0.592 (inactive) | 1.22 (inactive) | 1.95 (inactive) | -0.881 (inactive) | -1.19 (inactive) | -0.649 | -0.117
5 | CCOC(=O)[C@H]1[C@@H]2C(=O)N3CCC[C@H]3[C@H](O[Si](C(C)C)(C(C)C)C(C)C)[C@H]2C=C2CCN(S(=O)(=O)c3ccc(C)cc3)C[C@H]21 | 0.487 | 0.302 | -1.18 | -2.91 | -4.09 | 1.51 | -0.603 (inactive) | -1.06 | -0.814 | -0.742 (inactive) | -1.01 | 0.212 (inactive) | -1.84 (inactive) | -0.627 (inactive) | 0.318 (inactive) | -0.598 (inactive) | -0.146 (inactive) | -0.641 (inactive) | -3.37 | -0.148
6 | C=CCNC(=O)[C@@H]1[C@H]2C(=O)O[C@H](c3ccccc3)[C@H](c3ccccc3)N2[C@H](c2ccc(O)cc2)[C@@]12C(=O)N(C(=O)OCCOC)c1ccc(C#CC3(O)CCCCCC3)cc12 | 0.0287 | 0.284 | 0.446 | 0.362 | 0.895 | 0.577 | 0.8 (inactive) | 0.244 | -0.432 | 0.395 (inactive) | 0.919 | 0.444 (inactive) | -0.689 (inactive) | 0.263 (inactive) | -0.123 (inactive) | 0.3 (inactive) | 0.891 (inactive) | 0.957 (inactive) | 0.196 | -0.391
7 | CN(C)CCCNC(=O)[C@@]1(C)c2ccccc2C(=O)N(Cc2ccccc2)[C@H]1c1ccc(CO)cc1 | 0.0156 | 0.451 | 0.339 | -0.748 | 0.3 | 0.303 | 0.457 (inactive) | -0.798 | 0.445 | 0.356 (inactive) | -0.834 | 0.384 (inactive) | 0.367 (inactive) | -0.106 (inactive) | 0.683 (inactive) | 0.861 (inactive) | -0.147 (inactive) | -0.0983 (inactive) | 0.009 | 0.0155
8 | CCCCCCc1nc(C2CC2)cc2c1[Si](C(C)C)(C(C)C)OC2 | -0.315 | 0.865 | -0.131 | -2.26 | -1.92 | -1.01 | -0.0319 (inactive) | -0.651 | -0.00829 | -0.366 (inactive) | -0.621 | 0.436 (inactive) | 0.0766 (inactive) | -2.54 (inactive) | -0.227 (inactive) | -0.431 (inactive) | -0.423 (inactive) | -0.606 (inactive) | -0.584 | -0.206
9 | NCCCCCNC(=O)[C@@H]1C[C@@H]2C(=O)NCC(=O)N2[C@@H]1c1cccc(OCCO)c1 | -0.507 | 1.11 | -0.531 | -0.686 | -0.947 | 1.5 | -0.298 (inactive) | 0.00435 | 0.53 | -0.505 (inactive) | -0.727 | -0.202 (inactive) | 0.584 (inactive) | -0.73 (inactive) | 1.29 (inactive) | 0.561 (inactive) | -0.0625 (inactive) | -0.485 (inactive) | 0.974 | 0.012
